For 40 compounds, outcome and AC50 results are on record in PubChem BioAssay (EPA / NIEHS).

Several values for one entry are separate records, joined by “and”; a condition that tells them apart may be missing. Identical values can stand only once. Activity calls are given as the source filed them. The calls were made as follows: active = hit-call score of the fitted dose curve at least 0.9, where 1 is the maximum; inactive = score below 0.9.

Read-out in this assay: Matrix Metallopeptidase 1 (MMP1), MMP1 (gene 4312)
Description: BSK_hDFCGF_MMP1: BioMAP Diversity Plus: hDFCGF Assay for Matrix Metallopeptidase 1 (MMP1) Biomarker Activity (AID 2283064). The note with it: primary human foreskin fibroblasts; actives raise or lower the signal. The procedure: BSK_hDFCGF is a cell-based, multiplexed-readout assay that uses foreskin fibroblast, a human skin primary cell, with measurements taken at 24 hours after chemical dosing in a 96-well plate.BSK_hDFCGF_MMP1 is an assay component measured in the BSK_hDFCGF assay. It measures MMP-1 antibody related to regulation of gene expression using ELISA technology.Data from the assay component BSK_hDFCGF_MMP1 was analyzed into 1 assay endpoint. This assay endpoint, BSK_hDFCGF_MMP1, was analyzed with bidirectional fitting relative to DMSO as the negative control and baseline of activity. Using a type of binding reporter, gain or loss-of-signal activity can be used to understand changes in the signaling as they relate to the gene MMP1. Furthermore, this assay endpoint can be referred to as a primary readout, because this assay has produced multiple assay endpoints where this one serves a signaling function. To generalize the intended target to other relatable targets, this assay endpoint is annotated to the protease intended target family, where the subfamily is matrix metalloproteinase.
The levels of cell surface (or secreted, indicated by the prefix "s") biomarker endpoints were measured by ELISA. Overt cytotoxicity to cells in confluent adherent cultures (all systems other than the BT system) was assessed by measuring total protein levels using sulforhodamine B (SRB) staining in parallel cultures at the time of biomarker measurements, indicated as SRB endpoints. For proliferation assays for adherent cell types, individual cell types are cultured at sub-confluence and relative cell numbers quantified by SRB staining at time points optimized for each system (48 h: 3C and CASM3C systems; 72 h: BT and HDF3CGF systems; 96 h: SAg system). SRB was performed by staining cells with 0.1% SRB after fixation with 10% TCA and reading wells at 560 nm.Viability and proliferation of PBMC (T cells) was quantified by Alamar Blue reduction for the SAg and BT systems. For PBMC viability (referred to as PBMC Cytotoxicity within the assay endpoint names), cells were plated (75,000/well in a 96-well plate) and then chemical samples added for 1 h before addition of activators, SEB and TSST-1 (20 ng/mL final concentration each). Cells were incubated for 90 h. Then, Alamar Blue (20 uL/well) (Invitrogen, Cat DAL1100) was added for 6 h, and the plates were read with a fluorescence microplate reader at 546/580 nm (excitation/emission). For PBMC proliferation, cells were plated and activated as above but incubated for only 16 h prior to addition of Alamar Blue. Plates were read after 6 h.
In the case of `CCCCSP(=O)(SCCCC)SCCCC`, the result was inactive. By AC50 is commonly meant the concentration at which the activity in the assay is half-maximal. For `CCOP(=O)(OCC)Oc1cc(C)nc(C(C)C)n1`, the AC50 was 20 µM (active).

For the compound `CC[C@H](C)[C@H]1O[C@]2(C=C[C@@H]1C)C[C@@H]1C[C@@H](C/C=C(\C)[C@@H](O[C@H]3C[C@H](OC)[C@@H](O[C@H]4C[C@H](OC)[C@@H](NC)[C@H](C)O4)[C@H](C)O3)[C@@H](C)/C=C/C=C3\CO[C@@H]4[C@H](O)C(C)=C[C@@H](C(=O)O1)[C@]34O)O2`, the concentration at half-maximal activity (AC50) is 6.78 µM (active).

Take `FC(F)C(F)(F)OCC(Cn1cncn1)c1ccc(Cl)cc1Cl` (stereo not given): the result was inactive. Turning to `CC(C1CC1)C(O)(Cn1cncn1)c1ccc(Cl)cc1` (stereo not given), the result was inactive. Consider `C[Si](Cn1cncn1)(c1ccc(F)cc1)c1ccc(F)cc1`, for which the outcome was inactive.

For the compound `CC(Oc1cccc(Cl)c1)C(=O)O` (stereo not given), the outcome was inactive. Turning to `COc1ccc(C(=CC(=O)N2CCOCC2)c2ccc(Cl)cc2)cc1OC`, the outcome was inactive.

With `CC(C)N(C(=O)SCC(Cl)=C(Cl)Cl)C(C)C`, the AC50 is 31.4 µM (active). Consider `O=[N+]([O-])c1cc(C(F)(F)F)c(Cl)c([N+](=O)[O-])c1Nc1ncc(C(F)(F)F)cc1Cl`, for which the AC50 was 1.59 µM (active) and 10.6 µM (active).

In the case of `COP(=O)(OC)C(O)C(Cl)(Cl)Cl` (stereo not given), the outcome was inactive. On the same count and under the same terms, the result for `CCC(=NOC/C=C/Cl)C1=C(O)CC(C2CCOCC2)CC1=O` (stereo not given) reads “inactive”; that for `CCCOc1nn(C(=O)NS(=O)(=O)c2ccccc2C(=O)OC)c(=O)n1C`, “inactive”. Still for that read-out and setting: the value for `COc1cc(OC)nc(Sc2cccc(Cl)c2C(=O)O)n1` was “inactive”. `CCOC(=O)COc1cc(-c2nn(C)c(OC(F)F)c2Cl)c(F)cc1Cl`: the AC50 was 0.148 µM (active). Take `CCCCOC(=O)c1ccccc1C(=O)O`: the outcome was inactive.

On to `Cc1cc(C2CC2)nc(Nc2ccccc2)n1`, for which the outcome was inactive. Same read-out and setting: the result for `CNC(=O)Oc1cccc2c1OC(C)(C)O2` reads “inactive”. On to `CCOP(=S)(OCC)Oc1ccc2c(C)c(Cl)c(=O)oc2c1`, for which the AC50 is 5.06 µM (active). Take `CCCSP(=O)(OCC)Oc1ccc(Br)cc1Cl` (stereo not given): the result was inactive. Same read-out and setting: the result for `S=C1NCCN1` reads “inactive”; that for `CC(=NC#N)N(C)Cc1ccc(Cl)nc1`, “inactive”. The same measure, in the same setting: the result for `CNc1cnn(-c2cccc(C(F)(F)F)c2)c(=O)c1Cl` reads “inactive”; that for `CN(C)[C@@H]1C(=O)C(C(N)=O)=C(O)[C@@]2(O)C(=O)C3=C(O)c4c(O)cccc4[C@@](C)(O)[C@H]3[C@H](O)[C@@H]12`, “inactive”. Turning to `CCCOCC(=Nc1ccc(Cl)cc1C(F)(F)F)n1ccnc1`, the AC50 was 33.2 µM (active).

With `CNC(=O)ON=C(C)SC`, the result was inactive.

As for `CCC(=O)Nc1ccc(Cl)c(Cl)c1`, the result was inactive. Still for that read-out and setting: the result for `O=C(O)c1cc(Oc2ccc(C(F)(F)F)cc2Cl)ccc1[N+](=O)[O-]` reads “inactive”; that for `CC(COc1ccc(Oc2ccccc2)cc1)Oc1ccccn1` (stereo not given), “inactive”.

As for `C#CCC1=C(C)C(OC(=O)C2C(C=C(C)C)C2(C)C)CC1=O` (stereo not given), the concentration at half-maximal activity (AC50) was 31.6 µM (active). With `CCOP(=S)(OCC)SCCSCC`, the result was inactive. On to `C#CC(C)(C)NC(=O)c1cc(Cl)cc(Cl)c1`, for which the outcome was inactive. The same measure, in the same setting: the result for `CCOP(=O)(NC(C)C)Oc1ccc(SC)c(C)c1` (stereo not given) reads “inactive”; that for `CN(C)NC(=O)CCC(=O)O`, “inactive”.

With `CCCSP(=O)(OCC)SCCC`, the result was inactive. Same read-out and setting: the value for `COc1cccc(C(=O)NN(C(=O)c2cc(C)cc(C)c2)C(C)(C)C)c1C` was “inactive”. The same measure, in the same setting: the result for `CCOP(=S)(OCC)Oc1ccc([N+](=O)[O-])cc1` reads “inactive”; that for `CCOP(=S)(OCC)OC(Cl)C(Cl)(Cl)Cl` (stereo not given), “inactive”; that for `CCOP(=S)(Oc1cnc(C(C)(C)C)nc1)OC(C)C` (stereo not given), “inactive”. Still for that read-out and setting: the value for `CC(C)=CC1C(C(=O)OCN2C(=O)C3=C(CCCC3)C2=O)C1(C)C` (stereo not given) was “inactive”.
